According to the supplement of paper PMC13380429:

Test system: Vero E6 infected with SARS-CoV-2
Assay: inhibition of SARS-CoV-2 cytopathic effect; higher = more antiviral protection, active = above 15
Details: 48 h

Measured: inhibition of SARS-CoV-2 cytopathic effect

OC(CCCN1CCN(c2ncc(F)cn2)CC1)c1ccc(F)cc1 (stereo not given)
inactive: 1 nM -3.3% | 8.33 nM -0.94% | 100 nM 3.34% | 833.33 nM 4.34% | 10000 nM 0.33%

CCS(=O)(=O)Nc1ccc2c(c1)/C(=C(/Nc1ccc(CN3CCCCC3)cc1)c1ccccc1)C(=O)N2 [hesperadin]
inactive: 1 nM 1.74% | 8.33 nM 3.12% | 100 nM 0.27% | 833.33 nM -9.14% | 10000 nM -10.5%

CC(C)(C)NC[C@H](O)c1ccc(O)cc1Cl [meluadrine]
inactive: 1 nM -1.16% | 8.33 nM 1.91% | 100 nM 1.61% | 833.33 nM -2.53% | 10000 nM -3.94%
